Laboratory results as given in PubChem BioAssay.
Active and inactive are the calls of the source.

What was measured:
[1] = binders of probe aFSTL3 on microarray, primary screen, stem cell growth factor project, biochemical, small-molecule microarray, fluorescence 635/667 (AID 1064); settings: higher = more signal;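 further: measures binding of the biotinylated anti-FSTL3 antibody to printed compounds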
[2] = binders from COS7 lysate, DM2A8 probe, primary screen, torsin A project, cell lysate, small-molecule microarray, fluorescence 635/667 (AID 1065); settings: higher = more signal, COS7 lysate expressing mutant human TOR1A
[3] = binders of probe aFGF2 on microarray, primary screen, stem cell growth factor project, biochemical, small-molecule microarray, fluorescence 635/667 (AID 1067); settings: higher = more signal;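 further: measures binding of biotinylated aFGF2 protein to printed compounds on slides; z-score merges feature fluorescence and signal-to-noise across triplicate slides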
[4] = binders of probe aFGF10 on microarray, primary screen, stem cell growth factor project, biochemical, small-molecule microarray, fluorescence 635/667 (AID 1071); settings: higher = more signal;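 further: score merges 667 nm spot intensity and signal to noise from triplicate slides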
[5] = biological target: Neurogenic locus notch homolog protein 2 (Homo sapiens) (UniProt Q04721); experiment: Notch2 binders on small-molecule microarrays, primary screen, biochemical, small-molecule microarray, 635 nm fluorescence, stem cell growth factors (AID 1073); settings: Notch2 binding, higher = more signal
[6] = biological target: Pro-neuregulin-1, membrane-bound isoform (Homo sapiens) (UniProt Q02297); experiment: NRG1 binders on small-molecule microarrays, primary screen, psychiatric disease protein project, biochemical, small-molecule microarray, fluorescence 635/667 (AID 1075); settings: NRG1 binding, 635 nm fluorescence, higher = more signal;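 further: score combines 667 nm spot fluorescence with signal to noise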
Chain of Pro-neuregulin-1, membrane-bound isoform (Homo sapiens) (Q02297 whole entry, looked up, the tested form may be a part, canonical isoform): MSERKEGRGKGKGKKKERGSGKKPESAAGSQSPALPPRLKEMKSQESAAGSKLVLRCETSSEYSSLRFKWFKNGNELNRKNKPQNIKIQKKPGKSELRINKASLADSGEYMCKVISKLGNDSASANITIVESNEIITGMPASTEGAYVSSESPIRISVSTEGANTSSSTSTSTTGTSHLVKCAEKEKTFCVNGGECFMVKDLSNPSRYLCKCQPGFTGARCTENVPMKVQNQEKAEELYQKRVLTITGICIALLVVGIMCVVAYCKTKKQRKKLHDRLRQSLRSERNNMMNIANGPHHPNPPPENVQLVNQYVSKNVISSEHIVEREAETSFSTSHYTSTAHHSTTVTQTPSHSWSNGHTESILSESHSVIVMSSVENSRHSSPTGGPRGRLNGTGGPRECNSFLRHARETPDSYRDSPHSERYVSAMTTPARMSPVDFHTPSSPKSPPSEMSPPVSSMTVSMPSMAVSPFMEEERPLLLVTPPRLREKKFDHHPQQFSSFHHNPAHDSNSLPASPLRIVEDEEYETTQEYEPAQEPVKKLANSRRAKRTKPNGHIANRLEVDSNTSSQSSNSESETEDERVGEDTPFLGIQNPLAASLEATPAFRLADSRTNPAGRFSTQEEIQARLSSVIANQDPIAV

[7] = system: Neuregulin-1 EGF-like domain; experiment: binders of neuregulin-1 EGF-like domain, primary screen, biochemical, small-molecule microarray, 635 nm fluorescence (AID 1081); settings: small-molecule microarray binding, higher = more signal;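 further: binding of the protein to compounds printed on small-molecule microarray slides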
[8] = FRG1 promoter luciferase signal modulators, primary screen, FRG1 inhibition for FSHD, cell-based, C2C12 myotubes, firefly/Renilla luciferase, luminescence (AID 1084); settings: higher = more signal, called active from +8 up or from −8 down
[9] = binders of probe aFST on microarray, primary screen, stem cell growth factor project, biochemical, small-molecule microarray, fluorescence 635/667 (AID 1086); settings: higher = more signal;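 further: score merges 667 nm fluorescence with signal-to-noise of each printed compound spot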
[10] = binders of probe aHhip on microarray, primary screen, stem cell growth factor project, biochemical, small-molecule microarray, fluorescence 635/667 (AID 1087); settings: higher = more signal;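 further: score merges spot fluorescence at 667nm with spot signal to noise ratio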
[11] = system: PRMT1 (protein arginine N-methyltransferase 1); experiment: PRMT1 binders on small-molecule microarrays, primary screen, biochemical, small-molecule microarray, 635 nm fluorescence (AID 1088); settings: small-molecule microarray binding, higher = more signal;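 further: binding of Prmt1 protein to compounds spotted on small-molecule microarray slides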
[12] = yeast growth modulation, basal conditions, primary screen, YJM789 clinical isolate, OD600, 24 h (AID 1089);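 further: growth of clinical yeast isolate S. cerevisiae YJM 789 seeded 1000 cells per well; test concentration not given here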; settings: S. cerevisiae YJM789 growth, higher = more signal, called active from +8 up or from −8 down
[13] = fission yeast growth modulation, primary screen, strain 972, OD600, 24 h, no modulator (AID 1090);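 further: basal condition with compound alone and no growth modifier present; test concentration not given here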; settings: S. pombe 972 growth, higher = more signal, called active from +8 up or from −8 down
[14] = S. cerevisiae growth modulation with rapamycin, primary screen, strain BY4716, OD600, 96 h (AID 1091); settings: higher = more signal, called active from +8 up or from −8 down; further: test concentration not given here
[15] = biological target: Torsin-1A-interacting protein 2 (Homo sapiens) (UniProt Q8NFQ8); experiment: LULL1 binders on small-molecule microarray, primary screen, cell lysate, human LULL1 lysate, 635/667 nm fluorescence (AID 1092); settings: hLULL1 lysate binding, 635 nm fluorescence, higher = more signal;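 further: probe is lysate of COS7 cells overexpressing human LULL1; score merges per-feature 667 nm fluorescence with signal-to-noise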
Chain of Torsin-1A-interacting protein 2 (Homo sapiens) (Q8NFQ8 whole entry, looked up): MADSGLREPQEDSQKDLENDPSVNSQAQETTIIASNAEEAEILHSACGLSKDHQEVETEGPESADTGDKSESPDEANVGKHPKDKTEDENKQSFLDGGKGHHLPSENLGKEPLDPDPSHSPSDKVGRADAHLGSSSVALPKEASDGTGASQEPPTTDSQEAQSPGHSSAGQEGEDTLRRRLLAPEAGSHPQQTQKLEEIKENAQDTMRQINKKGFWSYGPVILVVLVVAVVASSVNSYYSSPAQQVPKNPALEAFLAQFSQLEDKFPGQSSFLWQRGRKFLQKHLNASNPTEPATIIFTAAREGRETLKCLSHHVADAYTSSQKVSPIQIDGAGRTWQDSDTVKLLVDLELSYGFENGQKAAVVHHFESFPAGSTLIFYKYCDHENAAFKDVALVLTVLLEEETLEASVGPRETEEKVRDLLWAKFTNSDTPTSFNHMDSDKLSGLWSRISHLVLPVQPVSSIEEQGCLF

[16] = E. coli growth modulation, two-sided OD650, primary screen, E. coli filamentation project, strain DRC41, 24 h (AID 1093); settings: OD650, 24 h, higher = more signal, called active from +8 up or from −8 down;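 further: MC1000 strain lacking acrAB efflux and sulA so SOS filamentation is blocked; test concentration not given here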
[17] = small-molecule microarray binders of probe aLefty2, primary screen, biochemical, biotinylated probe, 635/667 nm fluorescence (AID 1094); settings: higher = more signal;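 further: score merges spot fluorescence near 667 nm with spot signal-to-noise ratio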
[18] = system: Noggin (protein binding on small-molecule microarray); experiment: Noggin binders on small-molecule microarray, primary screen, biochemical, 635/667 nm fluorescence (AID 1095); settings: 635 nm fluorescence, higher = more signal;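 further: score merges 667 nm feature fluorescence with signal to noise over triplicate slides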
[19] = biological target: Neurogenic locus notch homolog protein 3 (Homo sapiens) (UniProt Q9UM47); experiment: NOTCH3 binders on small-molecule microarray, primary screen, biochemical, 635/667 nm fluorescence (AID 1096); settings: NOTCH3 binding, 635 nm fluorescence, higher = more signal
Chain of Neurogenic locus notch homolog protein 3 (Homo sapiens) (Q9UM47 whole entry, looked up): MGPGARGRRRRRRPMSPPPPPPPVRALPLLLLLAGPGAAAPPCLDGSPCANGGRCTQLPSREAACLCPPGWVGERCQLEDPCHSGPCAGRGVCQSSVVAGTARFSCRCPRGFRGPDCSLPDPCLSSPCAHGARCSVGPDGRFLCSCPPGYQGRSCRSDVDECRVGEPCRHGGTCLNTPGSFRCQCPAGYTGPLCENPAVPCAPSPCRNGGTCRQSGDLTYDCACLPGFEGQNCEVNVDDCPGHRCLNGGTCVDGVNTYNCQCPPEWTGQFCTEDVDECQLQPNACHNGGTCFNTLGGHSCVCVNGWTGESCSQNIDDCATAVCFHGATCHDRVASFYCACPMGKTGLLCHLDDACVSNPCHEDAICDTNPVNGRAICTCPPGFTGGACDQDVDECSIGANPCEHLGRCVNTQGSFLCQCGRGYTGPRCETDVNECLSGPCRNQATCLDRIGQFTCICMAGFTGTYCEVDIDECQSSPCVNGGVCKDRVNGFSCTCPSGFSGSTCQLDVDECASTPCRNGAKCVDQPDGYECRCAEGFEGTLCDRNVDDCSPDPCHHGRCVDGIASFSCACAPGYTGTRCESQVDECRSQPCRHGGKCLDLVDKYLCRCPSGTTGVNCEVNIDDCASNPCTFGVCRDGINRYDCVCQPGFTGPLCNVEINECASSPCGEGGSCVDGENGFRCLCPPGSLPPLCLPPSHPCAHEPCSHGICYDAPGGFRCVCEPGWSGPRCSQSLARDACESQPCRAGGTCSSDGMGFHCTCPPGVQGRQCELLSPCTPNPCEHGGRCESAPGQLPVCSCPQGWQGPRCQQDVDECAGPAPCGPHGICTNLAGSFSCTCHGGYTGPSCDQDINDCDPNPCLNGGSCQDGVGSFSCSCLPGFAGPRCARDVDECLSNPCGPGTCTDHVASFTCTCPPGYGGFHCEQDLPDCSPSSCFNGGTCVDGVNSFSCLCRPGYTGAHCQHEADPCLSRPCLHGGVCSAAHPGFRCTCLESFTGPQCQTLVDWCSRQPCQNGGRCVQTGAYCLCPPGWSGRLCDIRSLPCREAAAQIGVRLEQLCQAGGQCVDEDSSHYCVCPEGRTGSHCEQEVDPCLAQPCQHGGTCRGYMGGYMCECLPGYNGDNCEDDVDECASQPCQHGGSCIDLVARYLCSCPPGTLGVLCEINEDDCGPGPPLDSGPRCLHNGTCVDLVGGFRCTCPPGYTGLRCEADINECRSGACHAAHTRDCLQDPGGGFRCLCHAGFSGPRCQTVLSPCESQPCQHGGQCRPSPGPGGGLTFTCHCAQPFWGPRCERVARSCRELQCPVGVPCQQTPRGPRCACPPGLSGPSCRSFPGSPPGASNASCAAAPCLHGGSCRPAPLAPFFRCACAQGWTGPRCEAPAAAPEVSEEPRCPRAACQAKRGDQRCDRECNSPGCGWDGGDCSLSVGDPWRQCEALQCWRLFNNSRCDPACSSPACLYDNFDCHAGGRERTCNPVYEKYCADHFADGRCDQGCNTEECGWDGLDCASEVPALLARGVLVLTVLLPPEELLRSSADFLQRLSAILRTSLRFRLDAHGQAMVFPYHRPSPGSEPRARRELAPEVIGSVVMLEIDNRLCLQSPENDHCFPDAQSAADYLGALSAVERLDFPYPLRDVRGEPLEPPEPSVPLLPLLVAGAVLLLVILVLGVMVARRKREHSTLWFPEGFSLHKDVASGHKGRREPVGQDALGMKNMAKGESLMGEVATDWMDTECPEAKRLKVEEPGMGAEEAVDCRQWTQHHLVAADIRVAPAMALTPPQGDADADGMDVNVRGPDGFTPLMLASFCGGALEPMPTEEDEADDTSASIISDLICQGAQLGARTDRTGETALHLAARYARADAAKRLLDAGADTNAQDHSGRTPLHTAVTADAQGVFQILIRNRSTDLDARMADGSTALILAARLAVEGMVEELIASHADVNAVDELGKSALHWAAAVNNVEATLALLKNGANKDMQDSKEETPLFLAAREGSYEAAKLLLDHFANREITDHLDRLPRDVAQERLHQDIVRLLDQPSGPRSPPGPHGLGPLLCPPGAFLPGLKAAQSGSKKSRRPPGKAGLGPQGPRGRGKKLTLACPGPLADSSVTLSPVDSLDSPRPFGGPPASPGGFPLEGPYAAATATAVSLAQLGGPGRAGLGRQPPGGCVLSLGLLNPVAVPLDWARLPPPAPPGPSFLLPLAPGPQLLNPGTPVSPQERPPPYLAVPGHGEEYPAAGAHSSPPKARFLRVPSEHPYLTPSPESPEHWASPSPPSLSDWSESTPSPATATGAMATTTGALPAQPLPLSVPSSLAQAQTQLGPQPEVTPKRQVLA

[20] = small-molecule microarray binders of probe aEGFR, primary screen, biochemical, biotinylated probe, 635/667 nm fluorescence (AID 1097); settings: higher = more signal;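 further: probe is a biotinylated anti-EGFR antibody binding compounds printed on slides; score combines fluorescence near 667 nm and signal to noise of each spot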

Row | SMILES | composite z-score [1] | composite z-score [2] | composite z-score [3] | composite z-score [4] | composite z-score [5] | composite z-score [6] | composite z-score [7] | z-score [8] | composite z-score [9] | composite z-score [10] | composite z-score [11] | z-score [12] | z-score [13] | z-score [14] | composite z-score [15] | z-score [16] | composite z-score [17] | composite z-score [18] | composite z-score [19] | composite z-score [20]
1 | Cc1ccc(S[C@]2(C(=O)NCC(C)C)CC(=O)N(Cc3ccccc3)[C@@H]2c2ccc(CO)cc2)cc1 | 0.148 | -0.674 | -0.076 | 0.146 | -0.967 | -0.431 | 0.221 | -3.05 (inactive) | 0.161 | -0.226 | 0.744 | -1.14 (inactive) | -1.14 (inactive) | -0.256 (inactive) | 1.86 | -0.579 (inactive) | 0.189 | -0.779 | -0.331 | -0.236
2 | C=CCC(OC(C)=O)[C@@H]1[C@@H](N(Cc2ccc(-c3cccc(C(F)(F)F)c3)o2)C(=O)c2ccc(C)cc2)c2cc(OCCCO)ccc2N1C(=O)c1ccc2ccccc2n1 (stereo not given in full) | 0.172 | 0.0875 | -0.036 | 0.515 | 0.126 | 0.147 | 0.118 | -0.352 (inactive) | 0.361 | 0.0373 | -0.0077 | -0.269 (inactive) | -0.546 (inactive) | 0.28 (inactive) | 0.42 | 1.44 (inactive) | -0.0286 | 0.605 | 0.309 | -0.147
3 | O=c1cccc(-c2ccc3ccccc3c2)o1 | 0.636 | -0.0452 | 0.114 | -0.183 | -0.383 | -0.288 | -0.602 | 7.42 (inactive) | 0.389 | -0.0022 | -0.387 | -11.9 (active) | -15 (active) | -3.02 (inactive) | -0.0751 | 1.82 (inactive) | 0.0673 | -0.0993 | -0.349 | -0.138
4 | CC(=O)NCCCC[C@@H]1NC(=O)[C@@H]2C[C@H](C(=O)NCc3ccc(F)cc3)[C@H](c3ccc(O)cc3)N2C1=O | 0.114 | 0.798 | 0.0377 | 0.639 | -0.326 | 0.772 | 1.47 | -0.0693 (inactive) | -0.21 | -0.0994 | 1.54 | -0.36 (inactive) | -1.36 (inactive) | -0.713 (inactive) | 2.41 | 1.53 (inactive) | -0.128 | 1.67 | 0.208 | -0.122
5 | CC(C)C(CO)N1C(=O)[C@@H]2[C@H]3C(=O)OCC=C[C@H]3OC23C=CCN(c2ccc4ccccc4c2)C(=O)[C@@H]13 (stereo not given in full) | 0.316 | -0.377 | -0.169 | -0.134 | -1.13 | 0.187 | -0.111 | 0.125 (inactive) | -0.527 | 0.0373 | -0.382 | 0.523 (inactive) | -0.494 (inactive) | 1.17 (inactive) | 0.607 | 0.0732 (inactive) | -0.192 | -1.21 | -0.319 | -0.127
6 | Cc1ccc(S(=O)(=O)N2CC(C(=O)O)=CCC2c2ccccc2)cc1 (stereo not given) | 0.578 | -0.0007 | -0.0128 | 0.118 | -0.0631 | -0.0288 | -0.11 | -1.03 (inactive) | -0.513 | -0.204 | 0.461 | -0.224 (inactive) | 1.29 (inactive) | -0.0893 (inactive) | 2.89 | -1.11 (inactive) | 0.431 | -1.22 | -0.231 | 0.254
7 | CN(C)CCCCCCNC(=O)[C@@H]1C[C@@H]2C(=O)N[C@@H](Cc3ccccc3)C(=O)N2[C@@H]1c1cccc(OCCO)c1 | 0.0797 | 1.42 | -0.0605 | 0.215 | 0.0438 | 1.42 | 1.33 | 3.59 (inactive) | 0.258 | 0.241 | 1.55 | -1.49 (inactive) | -1.07 (inactive) | -0.567 (inactive) | 2.67 | 0.698 (inactive) | 0.0498 | 1.05 | 1.13 | -0.0492
8 | C=CC[C@@]1(C(=O)OC)N=C(c2ccc(OCCCO)cc2)O[C@@H]1c1ccccc1CN=[N+]=[N-] | 0.0729 | 0.0269 | -0.116 | -0.438 | 0.406 | 0.482 | 1.1 | -0.484 (inactive) | 0.166 | -0.199 | 1.3 | -3.29 (inactive) | -4.42 (inactive) | 6.32 (inactive) | 1.41 | 1.21 (inactive) | 0.0427 | 0.744 | -0.159 | -0.0531
9 | COc1c(C)cc(-c2cc3c(c(-c4ccccc4)n2)[Si](C(C)C)(C(C)C)O[C@H]3c2ccccc2)cc1C | -0.409 | -0.103 | -0.103 | 0.235 | 0.234 | -0.0051 | -0.438 | 0.361 (inactive) | 0.291 | 0.0373 | 0.431 | -0.336 (inactive) | -0.253 (inactive) | 0.0998 (inactive) | 0.0055 | -1.1 (inactive) | -0.166 | 0.37 | 0.418 | -0.0359
10 | COCCOC(=O)N1C(=O)[C@@]2(c3cc(C#CCC(C(=O)OC)C(=O)OC)ccc31)[C@H](c1ccccc1OCCO)N1[C@H](c3ccccc3)[C@H](c3ccccc3)OC(=O)[C@H]1[C@@H]2C(=O)Nc1nc2ccccc2s1 | -0.144 | 1.2 | -0.0335 | 1.19 | 1.2 | 1.37 | 1.06 | 0.0053 (inactive) | 0.417 | 0.417 | 1.5 | -1.03 (inactive) | -0.573 (inactive) | 1.95 (inactive) | 2.22 | 4.28 (inactive) | 0.0416 | 1.05 | 1.05 | 0.0632
